From PubChem BioAssay AID488969 (Vanderbilt High Throughput Screening Facility, 2010) come the findings set out here.

Over roughly 110,000 compounds, “z-score” has its median near -0.1; the highest 2% begin near 2. The entries come from a sample that favours the highest values as a whole. Active and inactive are the calls of the source.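 The calls were made as follows: active = z-score in the third read window above 3 or below -3; inactive = the rest.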

In this assay the target is Metabotropic glutamate receptor 8 (Rattus norvegicus) (UniProt P70579). The assay can be described thus: rat mGluR8 modulators via GIRK flux, primary screen, cell-based, thallium flux, HTS (AID 488969). As to conditions: HEK293 rat mGluR8, GIRK (G protein-gated inwardly rectifying potassium channel) thallium flux, FluoZin2; at 10 µM; stronger effect = higher value; submaximal glutamate (EC20) added with thallium.
Metabotropic glutamate receptor 8 (Rattus norvegicus), sequence (P70579 whole entry, looked up): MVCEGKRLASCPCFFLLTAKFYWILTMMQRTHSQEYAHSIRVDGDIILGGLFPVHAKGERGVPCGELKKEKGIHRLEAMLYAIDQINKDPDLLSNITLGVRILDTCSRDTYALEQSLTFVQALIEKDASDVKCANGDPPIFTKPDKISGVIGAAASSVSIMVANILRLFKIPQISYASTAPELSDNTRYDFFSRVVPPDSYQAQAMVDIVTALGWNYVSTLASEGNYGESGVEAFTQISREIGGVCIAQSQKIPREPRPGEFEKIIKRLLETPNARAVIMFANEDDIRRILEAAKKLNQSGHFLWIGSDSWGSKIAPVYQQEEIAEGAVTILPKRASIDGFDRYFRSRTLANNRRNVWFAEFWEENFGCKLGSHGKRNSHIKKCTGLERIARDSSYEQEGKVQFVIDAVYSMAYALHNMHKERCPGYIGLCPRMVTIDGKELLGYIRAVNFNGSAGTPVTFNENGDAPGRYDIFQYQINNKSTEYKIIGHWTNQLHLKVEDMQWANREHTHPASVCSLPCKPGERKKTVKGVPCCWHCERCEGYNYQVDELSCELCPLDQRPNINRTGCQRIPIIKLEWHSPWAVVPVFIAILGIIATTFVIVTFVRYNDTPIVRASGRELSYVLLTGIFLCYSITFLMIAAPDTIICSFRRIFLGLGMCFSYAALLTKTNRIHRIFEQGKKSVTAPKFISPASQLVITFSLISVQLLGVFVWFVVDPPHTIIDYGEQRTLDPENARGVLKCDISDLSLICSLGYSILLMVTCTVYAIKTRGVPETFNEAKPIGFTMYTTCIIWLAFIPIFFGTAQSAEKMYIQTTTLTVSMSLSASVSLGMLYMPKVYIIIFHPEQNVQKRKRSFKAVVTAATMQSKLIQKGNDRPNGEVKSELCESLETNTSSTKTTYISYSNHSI
Take `CNS(=O)(=O)c1cc(C(=O)NCc2ccco2)ccc1Cl`: the z-score was 0.119.

In turn, `CCN1CCCC1CNC(=O)c1c(O)c2c([nH]c1=O)CCCC2` (centres undefined) returned a z-score of -0.0826.

Compound `CCOC(=O)N1CCN(C(=O)c2ccc3c(=O)n(Cc4ccc(Cl)cc4)c(=S)[nH]c3c2)CC1` gave a z-score of 0.798.

`N=c1c2c(ncn1CCN1CCOCC1)Oc1ccc3ccccc3c1C2c1ccccc1` (centres undefined): the z-score was 4.03 (active).

For `O=C(NN1C(=O)C2C3C=CC(C4CC34)C2C1=O)c1ccc(Cl)cc1Cl` (centres undefined), the z-score was -0.0308.

For the compound `CCN1C(=O)/C(=C\N2CCCc3ccccc32)SC1=S`, the z-score came to -0.289.

`CCN(CC)S(=O)(=O)c1ccc2nnn(OCC(=O)Nc3cccc(C#N)c3)c2c1` displayed a z-score of -0.793.

Compound `CC(C)NC(=O)c1ccccc1N(Cc1ccccc1)S(C)(=O)=O` showed a z-score of 0.373.

Compound `COc1ccc(CNC(=O)CN(c2cc(C)cc(C)c2)S(=O)(=O)c2c(C)noc2C)cc1` came in with a z-score of -0.0907.

For the compound `CCn1c(SCC(=O)Nc2ccc(C)cc2)nc2nc3c(cc2c1=O)CCCC3`, the z-score was 0.307.

Regarding `Cc1ccc(CN2CCNC(=O)C2CC(=O)O)cc1` (centres undefined), the z-score stood at -0.134.

`CCOC(=O)C(CC)(CC)/C(C)=N/NC(=O)CC#N` came in with a z-score of 0.316.

Consider `Cc1ccc(/C=C/C(=O)c2ccc(C)cc2)cc1`, for which the z-score was 0.025.

Take `Cc1ccc(S(=O)(=O)N2CCCC2C(=O)O)cc1` (centres undefined): the z-score came out at 0.451.

`Cc1nc2ccccn2c1-c1nnco1` yielded a z-score of 0.116.

Take `CCN1CCCC1CNC(=O)C(=O)Nc1ccccc1OC` (centres undefined): the z-score is 0.00956.

For `FC(F)(F)Oc1ccc(NC(=S)NCc2ccccc2)cc1`, the z-score is 3.23 (active).

Consider `Cc1nn(-c2ccccc2)c2c1C1(C(=O)N(C)c3ccccc31)C(C#N)=C(N)O2` (centres undefined), for which the z-score is -0.0421.

For `COc1ccc(C(=O)N2CCCc3ccccc32)cc1`, the z-score is -0.672.

On to `CCOn1c(=O)c(-c2cccs2)[n+]([O-])c2ccccc21`, for which the z-score was -2.21.

With `O=C(CN1CCN(c2ccccc2)CC1)Nc1ccc(-n2cnnn2)cc1`, the z-score was 0.659.

For the compound `Cc1ccc(-c2nnn(CC(=O)NC3CCN(Cc4ccccc4)CC3)n2)cc1`, the z-score was 0.381.

Consider `O=C(CSc1nc2ccc(Cl)cc2[nH]1)Nc1ccc2c(c1)CCC2`, for which the z-score is 3.89 (active).

Compound `CC12CC(c3ccccc3O1)N(C(=O)c1ccco1)C(=S)N2c1ccc(F)cc1` (centres undefined) returned a z-score of -0.812.

`Cn1c(SCC(=O)NCc2ccc3c(c2)OCO3)nnc1-c1c[nH]c2ccccc12` showed a z-score of -0.821.

`Nc1ccc(C2(c3ccc(N)cc3)C(=O)Nc3ccccc32)cc1` had a z-score of -0.763.

Regarding `CCOc1[nH]n(-c2ccc(Cl)cc2)c(=O)c1C=Nc1ccc(Cl)cc1`, the z-score was 3.26 (active).

Compound `Cc1ccc(S(=O)(=O)N2C(=O)C(c3ccccc3)SC2=Nc2ccccc2)cc1` (centres undefined) gave a z-score of 0.00767.

Consider `OCCNCCOc1ccccc1-c1ccccc1`, for which the z-score was -0.00757.

`O=C(O)/C=C/c1cn(-c2ncc(C(F)(F)F)cc2Cl)c2ccccc12` returned a z-score of -0.0759.

On to `O=C1c2ccccc2-c2cccc(NS(=O)(=O)c3ccc(C(F)(F)F)cc3)c21`, for which the z-score came to 2.66.

Compound `CSc1nc(Sc2cccc(Cl)c2)c2ccccc2n1` came in with a z-score of 0.093.

With `Cc1ccc(CNC(=O)C(Cc2ccccc2)NS(=O)(=O)c2ccc3c(c2)CCC(=O)N3)cc1` (centres undefined), the z-score was determined as 0.0976.

In the case of `CN1CCN(CCNC(=O)c2cc3c(=O)n(C)c4ccccc4c3n2C)CC1`, the z-score is 0.327.

For `COC(=O)c1ccc(C(=O)NC(=S)Nc2nc3c(s2)CCCC3)cc1`, the z-score was 9.51 (active).

As for `Cc1cccc(C)c1OCC(O)CN1CCC(CN2C(=O)c3cccc4cccc(c34)C2=O)CC1` (centres undefined), the z-score was 2.99.

As for `CCOC(=O)C1=C(C)N(c2ccc(OC)cc2)C(=O)/C1=C\c1cccs1`, the z-score was -0.132.

Consider `Cc1ccc(C(=O)N/N=C/c2ccc([N+](=O)[O-])s2)cc1`, for which the z-score stood at -0.176.

Turning to `CCOC(=O)c1c(NC=O)sc2c1CCC2`, the z-score was -0.85.

Regarding `Cc1ccc(-n2c(N)c(C(=O)NCc3cccnc3)sc2=S)cc1`, the z-score worked out at 0.285.

As to `CCCCOCCCNC(=O)/C=C/c1ccccc1Cl`, the z-score was -0.149.

As for `O=C(CCCCCNc1nc(=S)[nH]c2ccccc12)NCCc1ccccc1`, the z-score was 0.302.

Turning to `Cc1ccc(-c2noc(CCC(=O)NCCN3CCOCC3)n2)cc1`, the z-score is -0.472.

Turning to `CCOC(=O)CC(=O)CSc1nc2c(cc1C#N)CCC2`, the z-score came to 2.18.

For the compound `C/C=C/c1ccc(OCCCNCC(C)O)c(OC)c1` (centres undefined), the z-score was 1.74.

Turning to `O=C(NC(=S)NCCN1CCOCC1)c1ccc(Cl)cc1Cl`, the z-score is 0.241.

On to `Cc1cc2cc(OCC(=O)O)ccc2n1C`, for which the z-score is 0.494.

In the case of `CCc1nc(SCC(=O)N2c3ccccc3CC2C)c2c(C)c(C)sc2n1` (centres undefined), the z-score was 0.0133.

`CCCCNC(=O)c1ccccc1NC(=O)CN(c1ccccc1)S(=O)(=O)N(C)C`: the z-score is 2.11.

Compound `O=C(Nc1ccc(Cl)cn1)c1cccc(F)c1` showed a z-score of 0.192.

`CCOC(=O)Cc1csc(NC(=S)NC(=O)C(C)(C)C)n1` displayed a z-score of 1.73.

Turning to `COC(=O)c1cc(OC)c(OC)cc1NC(=O)c1cc(-c2ccccc2)nc2ccccc12`, the z-score worked out at -0.917.

Take `CN(C)CCNc1oc(-c2cccc(Cl)c2)nc1C#N`: the z-score is 2.54.

`Cc1ccccc1C(=NCCCN(C)C)c1ccccc1C` showed a z-score of 0.825.

As to `Cc1ccc2c(c1)c(=O)c(Br)c(C)n2Cc1ccccc1`, the z-score was found to be -0.0481.

In turn, `CCOc1cc(C2C(C#N)=C(N)OC(C)=C2C(C)=O)cc(Br)c1O` (centres undefined) yielded a z-score of -1.08.

For the compound `Cc1ccccc1NS(=O)(=O)c1cc(S(C)(=O)=O)ccc1Cl`, the z-score is -0.0663.

With `CN(C)C(C)(C)C#CCCCCC#CC(C)(C)N(C)C`, the z-score was found to be -0.195.

Compound `COCCCNCCCCOc1ccccc1-c1ccccc1` came in with a z-score of 0.319.

In turn, `Cc1ccccc1CCN(C(=O)Cn1nnc2ccccc21)C(C(=O)NC(C)(C)C)c1ccsc1` (centres undefined) displayed a z-score of 0.0716.

For the compound `CCCCNC(=S)N/N=C1\C(=O)c2cccc3cccc1c23`, the z-score was 3.16 (active).

`COc1ccccc1C(=O)NNC(=S)NC(=O)c1sc2ccccc2c1Cl`: the z-score was 4.01 (active).

As for `CC(C)C(=O)Nc1cccc(NC(=O)c2cc3ccccc3o2)c1`, the z-score is 7.7 (active).

`CCOC(=O)Cc1csc(NC(=O)c2ccc(NC(C)=O)cc2)n1` yielded a z-score of 0.627.

On to `C/C(N)=C(/C#N)C(=O)CN1CCCCC1`, for which the z-score is 0.678.

Compound `Cc1nnc(NC(=O)CCSc2ccccc2)s1` showed a z-score of 2.67.

In turn, `Cc1ccc(/C=N/NC(=O)c2cccc([N+](=O)[O-])c2)o1` gave a z-score of -0.121.

`Oc1ccc(CNc2ccccc2)c2cccnc12` registered a z-score of 0.0879.

Regarding `COc1ccc(NC(=S)N2CCC(N(C)CCN3CCOCC3)CC2)cc1Cl`, the z-score is -0.269.

Regarding `Cc1ccccc1Nc1nc2ccccc2s1`, the z-score came to 0.103.

`Cn1c(=O)[nH]c(=O)c2c1nc(Br)n2CCCSc1nc2ccccc2o1` showed a z-score of -0.621.

Consider `Nc1ccc(S(=O)(=O)N2CCCC2)cc1`, for which the z-score was -0.115.

Compound `Cn1c(=O)c(C(=S)NC(=O)C2CC2)c(N)n(Cc2ccccc2)c1=O` returned a z-score of 0.362.

Turning to `O=C(NC(=S)Nc1ccc(N2CCOCC2)c(Cl)c1)c1cncc(Br)c1`, the z-score is 7.69 (active).

Take `Cc1ccc(Cn2nnc3c(=O)[nH]c(C4CCN(C(=O)c5cccs5)CC4)nc32)cc1`: the z-score was found to be -0.73.

With `Cc1nc2ccccc2n1CCc1nc2c3ccccc3nc(=S)n2[nH]1`, the z-score is -0.257.

For `Cc1nn(-c2ccccc2)c(Cl)c1/C=C1\SC(=S)NC1=O`, the z-score was -0.842.

As to `Cc1ccc(-c2cnc(SCC(=O)N3CCCc4ccccc43)n2C)cc1`, the z-score is -0.31.

On to `CCOC(=O)C1=C(C)C2C3C(=O)N(c4ccccc4C)C(=O)C3C1(C)C1C(=O)N(c3ccccc3C)C(=O)C21` (centres undefined), for which the z-score came out at -0.246.
